# Data published in the supplement of paper PMC6555819.
# Experiments:
# Test in all cases: PBM binding z-score (relative to random genomic background probes); higher = stronger binding; sequences stand for … in GC…GCGATTGACAGCGTAGAATGAAGG
# [1] = test system: FXR:RXRa (NR concentration 270 nM, RXRa partner concentration 90 nM)
# Procedure, shortened: (§1)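 Regression normalization was applied to scanned fluorescence from custom Agilent 4×180K protein-binding microarrays. Before scanning, arrays were incubated 1 h with ligand-free nuclear receptor dimers, and binding was detected with antibodies against each partner (one per run). Binding z-scores use the random background probes as reference.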
# [2] = test system: LXRa:RXRa (NR concentration 270 nM, RXRa partner concentration 90 nM)
# Procedure, shortened: as §1
# [3] = test system: LXRa homodimer (NR concentration 270 nM)
# Procedure, shortened: as §1
# [4] = test system: LXRb:RXRa (NR concentration 270 nM, RXRa partner concentration 90 nM)
# Procedure, shortened: as §1
# [5] = test system: LXRb homodimer (NR concentration 270 nM)
# Procedure, shortened: as §1
# [6] = test system: PPARa:RXRa (NR concentration 270 nM, RXRa partner concentration 90 nM)
# Procedure, shortened: as §1
# [7] = test system: PPARg:RXRa (NR concentration 180 nM, RXRa partner concentration 90 nM)
# Procedure, shortened: as §1
# [8] = test system: PPARg:RXRa 270nM:90nM, anti-RXR (NR concentration 270 nM, RXRa partner concentration 90 nM)
# Procedure, shortened: as §1
# [9] = test system: PPARg:RXRa 30nM:10nM, anti-RXR (NR concentration 30 nM, RXRa partner concentration 10 nM)
# Procedure, shortened: as §1
# [10] = test system: PPARg:RXRa 90nM:30nM, anti-RXR (NR concentration 90 nM, RXRa partner concentration 30 nM)
# Procedure, shortened: as §1
# [11] = test system: PPARg:RXRa DBDmut IVT, anti-RXR (DBD mutation: RXRa K156A/R161A, NR concentration 270 nM, RXRa partner concentration 90 nM)
# Procedure, shortened: as §1
# [12] = test system: PPARg:RXRa IVT, anti-PPARg (NR concentration 270 nM, RXRa partner concentration 90 nM)
# Procedure, shortened: as §1
# [13] = test system: PPARg DBDmut:RXRa IVT, anti-PPARg (DBD mutation: PPARg1 K132A/R137A, NR concentration 270 nM, RXRa partner concentration 90 nM)
# Procedure, shortened: as §1
# [14] = test system: PPARg DBDmut IVT, anti-PPARg (DBD mutation: PPARg1 K132A/R137A, NR concentration 270 nM)
# Procedure, shortened: as §1
# [15] = test system: PPARg homodimer (NR concentration 180 nM)
# Procedure, shortened: as §1
# [16] = test system: PXR:RXRa (NR concentration 270 nM, RXRa partner concentration 90 nM)
# Procedure, shortened: as §1
# [17] = test system: PXR homodimer (NR concentration 270 nM)
# Procedure, shortened: as §1
# [18] = test system: RARa:RXR (NR concentration 270 nM, RXRa partner concentration 90 nM)
# Procedure, shortened: as §1
# [19] = test system: RARa homodimer (NR concentration 270 nM)
# Procedure, shortened: as §1
# [20] = test system: RARb:RXRa (NR concentration 270 nM, RXRa partner concentration 90 nM)
# Procedure, shortened: as §1
Sequence,PBM binding z-score [1],PBM binding z-score [2],PBM binding z-score [3],PBM binding z-score [4],PBM binding z-score [5],PBM binding z-score [6],PBM binding z-score [7],PBM binding z-score [8],PBM binding z-score [9],PBM binding z-score [10],PBM binding z-score [11],PBM binding z-score [12],PBM binding z-score [13],PBM binding z-score [14],PBM binding z-score [15],PBM binding z-score [16],PBM binding z-score [17],PBM binding z-score [18],PBM binding z-score [19],PBM binding z-score [20]
TCTTGTAGATCAACAGGAGCTTAAGAAAGATCGA,-0.438,-0.744,-1.18,-0.366,-0.825,0.0739,-0.318,0.847,2.14,1.43,1.16,0.103,0.548,-0.235,-1.17,-0.361,-0.82,-0.535,-0.604,-0.522
CGTCGAAGTTCAACTAAGGTAACGTAAAGCACGC,4.31,3.83,1.23,2.36,0.375,3.15,1.3,1.98,0.415,1.23,-0.101,0.723,0.00916,0.194,1.47,4.23,2.7,3.02,0.757,3.74
AGAATGCGGTTATACGTAGATCAGGGAAGAAAGT,-0.295,0.056,-0.263,-0.408,-0.59,-0.235,0.152,-0.304,-0.0964,-0.139,-0.0715,-0.172,-0.724,-0.259,-0.759,-0.417,-0.318,-0.261,-0.54,-0.164
GCTGCCAGGTCAACTGATGGTCAGCTAAAGCTCG,4.84,3.82,0.113,2.73,0.00556,4.4,2.42,3.09,0.281,1.61,2.71,2.73,0.45,-0.276,4.33,2.76,-0.337,4.22,-0.0772,4.46
CAAACTAGGTCACGAAAGGTCAGAGTCGAATGAC,6.76,7.61,5.28,6.37,1.23,5.96,10.3,7.74,6.9,8.34,8.85,9.13,3.21,1.91,7.35,6.33,1.71,6.97,5.45,5.39
CTCGAAAGGTCGTGCTCAGGTGAATATACCAAAC,5.33,4.19,0.375,3.82,0.534,5.05,2.81,3.84,1.1,2.6,0.879,2.15,0.682,0.68,1.34,3.6,0.506,4.28,0.678,3.92
CGTCTAAGTTCAACTAAGGTAACGTAAAGCACGC,5.42,4.54,1.66,2.8,0.991,3.67,1.24,2.06,0.533,1.24,0.256,0.683,0.378,0.759,1.95,5.04,4.82,3.08,1.48,4
CCTCGGAGGACAACACGAGGTCAGAGCTGCCAGA,1.62,2.84,2.76,1.58,-0.589,2.22,0.596,0.153,-0.655,-0.293,0.265,0.387,-0.876,-1.22,1.79,3.06,0.779,3.03,0.807,2.96
ATCACTAGGTAAAGATAGTTCAGTGAATGCAAAT,0.213,3.82,0.581,0.654,0.171,0.991,1.13,0.685,0.585,0.404,3.21,2.54,1.22,1.14,0.795,1.02,0.598,0.654,1.19,0.635
